Inconclusive results are not listed. The source made the active and inactive calls. How the source made its calls, unless noted: active means hit-call score of the fitted dose curve at least 0.9, where 1 is the maximum; inactive means score below 0.9.
Key:
[1] = IUF_NPC1b_proliferation_BrdU_72hr: Leibniz Research Institute for Environmental Medicine (IUF) 72-hour Neural Progenitor Cell Bromodeoxyuridine (BrdU) Proliferation Assay (NPC1b) (AID 2284207)
Outline: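 Human fetal cortex-derived (GW 16-19) neural progenitor spheres, 0.25-0.35 mm, one per well in EGF/FGF proliferation medium, exposed to compound for 72 h at 37C, pH 7.2-7.6. BrdU incorporation over the final 16 h read by luminescence ELISA, relative to DMSO.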

[2] = IUF_NPC1a_proliferation_area_72hr: Leibniz Research Institute for Environmental Medicine (IUF) 72-hour Neural Progenitor Cell Proliferation Area Assay (NPC1a) (AID 2284208)
Outline: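 Measured in 3D suspension: each well held one primary hNPC sphere grown with EGF and FGF at pH 7.2-7.6. Compound stayed on for 72 h, then area was imaged; spheres lacking growth factors defined reduced proliferation.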

[3] = IUF_NPC1_viability_72hr: Viability Assessment at 72 hours in the Leibniz Research Institute for Environmental Medicine (IUF) Neural Progenitor Cell Proliferation Assay (NPC1) (AID 2284209)
Outline: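 Spheres of primary human neural progenitors were plated singly in proliferation medium and treated for 72 h. Mitochondrial reduction of resazurin was then measured by fluorescence and analysed against DMSO controls.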

[4] = CCTE_Mundy_HCI_Cortical_Synap_Neur_Matur_NeuriteSpotCountPerNeuriteLength: CCTE's Synaptogenesis and Neurite Maturation Assay in rat cortical cells for Neurite Spot Count per Neurite Length, Mundy Lab (AID 2284210)
Outline: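 Synaptophysin spots per unit neurite length, measured by automated imaging of MAP2/synaptophysin/Hoechst-stained neurons. Cultures from rat cortex received chemical at DIV 7 with media change through DIV 12; glial growth arrested by AraC at DIV 5; DMSO baseline.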

[5] = CCTE_Mundy_HCI_Cortical_NOG_NeuriteLength: CCTE's Neurite Outgrowth Assay in rat cortical cells for Neurite Length, Mundy Lab (AID 2284213)
Outline: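 First, rat primary cortical cells were plated and, 2 h later, given test chemical as a 1/10 dilution. Finally, βIII-tubulin immunostaining enabled automated imaging of neurite length.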

[6] = CCTE_Mundy_HCI_Cortical_Synap_Neur_Matur_NeuriteLength: CCTE's Synaptogenesis and Neurite Maturation Assay in rat cortical cells for Neurite Length, Mundy Lab (AID 2284214)
Outline: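 Cultures of rat primary cortical cells received chemical at DIV 7 and were fixed at DIV 12, after glial arrest with AraC at DIV 5. Neurite length was measured by automated imaging of MAP2 immunofluorescence.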

[7] = CCTE_Mundy_HCI_Cortical_Synap_Neur_Matur_NeuriteSpotCountPerNeuron: CCTE's Synaptogenesis and Neurite Maturation Assay in rat cortical cells for Neurite Spot Count per Neuron Count, Mundy Lab (AID 2284215)
Outline: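 Developing rat cortical neurons, with glia suppressed by AraC, are exposed to chemicals from DIV 7 to DIV 12. Automated fluorescence imaging of MAP2-labelled neurites and synaptophysin puncta yields a count per neuron, normalised against DMSO wells.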

[8] = CCTE_Mundy_HCI_Cortical_Synap_Neur_Matur_SynapseCount: CCTE's Synaptogenesis and Neurite Maturation Assay in rat cortical cells for Synapse Count, Mundy Lab (AID 2284218)
Outline: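 Cells were plated, allowed 2 hr to attach, treated with AraC at DIV 5, then exposed to chemicals from DIV 7 until DIV 12. After fixation and MAP2/synaptophysin immunolabelling, synapses per neuron were quantified by automated imaging against DMSO.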

[9] = CCTE_Mundy_HCI_hN2_NOG_NeuriteCount: CCTE's Neurite Outgrowth Assay in human hN2 cells for Neurite Count, Mundy Lab (AID 2284219; active means hit-call score of the fitted dose curve at least 0.9, where 1 is the maximum)
Outline: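 In this morphology assay, hNP1-derived neurons received test chemical 2 h post-plating and were fixed two days later in warm paraformaldehyde/sucrose containing Hoechst 33342. Neurites, labelled by rabbit anti-βIII-tubulin (1:800) and Alexa Fluor-488 (1:500), were counted automatically.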

[10] = CCTE_Mundy_HCI_hN2_NOG_NeuriteLength: CCTE's Neurite Outgrowth Assay in human hN2 cells for Neurite Length, Mundy Lab (AID 2284220; active means hit-call score of the fitted dose curve at least 0.9, where 1 is the maximum)
Outline: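 Plate hNP1-derived neurons, then add chemical 2 h later as a 1/10 dilution. Stain with anti-βIII-tubulin then Alexa Fluor-488 secondary, and image automatically to measure neurite length.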

[11] = CCTE_Mundy_HCI_hN2_NOG_NeuronCount: CCTE's Neurite Outgrowth Assay in human hN2 cells for Neuron Count, Mundy Lab (AID 2284221; active means hit-call score of the fitted dose curve at least 0.9, where 1 is the maximum)
Outline: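 Read-out is the number of betaIII-tubulin-positive neurons imaged by automated high-content analysis, with DMSO as negative control.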

[12] = CCTE_Mundy_HCI_Cortical_Synap_Neur_Matur_CellBodySpotCount: CCTE's Synaptogenesis and Neurite Maturation Assay in rat cortical cells for Cell Body Spot Count, Mundy Lab (AID 2284223)
Outline: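 Chemicals were applied to AraC-treated rat primary cortical cells at DIV 7 and measured at DIV 12. Fixed cells were labelled for MAP2, synaptophysin and nuclei, and high-content imaging gave cell body synaptophysin spot counts per neuron relative to DMSO.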

[13] = UKN4_HCS_LUHMES_cell_viability: Viability Assessment in the University of Konstanz (UKN) Leist Lab Neurite Outgrowth Assay in human LUHMES cells (UKN4) (AID 2284232)
Outline: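 Cells switched to differentiation medium at day 0, replated on day 2 in medium lacking cAMP and GDNF, and compound-treated once attached. Live staining began 23.5 h later, imaging followed at 24 h.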

[14] = UKN2_HCS_IMR90_cell_viability: Viability Assessment in the University of Konstanz (UKN) Leist Lab Neural Crest Cell Migration Assay in human induced IMR90 Pluripotent Stem Cells (UKN2) (AID 2284233);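 further: cells exposed to compound for 24 h after a 24 h migration phase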
Outline: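 After calcein-AM/Hoechst staining, viability is quantified by high-content fluorescence imaging, relative to DMSO, in iPSC (IMR90)-derived neural crest cells. Exposure lasts 24 h, starting after a 24 h migration period on PLO/laminin/fibronectin coating.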

[15] = CCTE_Mundy_HCI_Cortical_NOG_NeuronCount: CCTE's Neurite Outgrowth Assay in rat cortical cells for Neuron Count, Mundy Lab (AID 2284236; active means hit-call score of the fitted dose curve at least 0.9, where 1 is the maximum;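 further: neurons counted by imaging betaIII-tubulin and Hoechst stained cortical cells; cells exposed to compound for about 48 hours before fixation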)
Outline: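 Read-out: neuron number by high-content imaging of betaIII-tubulin (Alexa Fluor-488) and Hoechst-labelled rat primary cortical cells.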

[16] = CCTE_Mundy_HCI_hNP1_Casp3_7: CCTE's Caspase-Glo 3/7 Assay in human neuroprogenitor cells for Apoptosis, Mundy Lab (AID 2284240)
Outline: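 Apoptosis is scored by activated caspase-3/7 luminescence in WA09-derived neural progenitor cells, measured 26.5 h after chemical dosing. Values represent gain of signal relative to DMSO vehicle.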

[17] = IUF_NPC2c_oligodendrocyte_migration_120hr: Leibniz Research Institute for Environmental Medicine (IUF) 120-hour Neural Progenitor Cell Migration Assay for Oligodendrocyte Migration (NPC2c) (AID 2284297);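 further: O4-positive oligodendrocyte migration distance divided by radial glia migration distance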
Outline: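 Using fetal brain neural progenitor spheres differentiating in N2 medium at 37C, compounds were present for 120 h. Oligodendrocyte migration distance, normalized to radial glia migration, was measured from imaged O4 staining.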

[18] = IUF_NPC2a_radial_glia_migration_120hr: Leibniz Research Institute for Environmental Medicine (IUF) 120-hour Neural Progenitor Cell Migration Assay for Radial Glia Migration (NPC2a) (AID 2284298)
Outline: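 Exposure of 0.3 mm primary hNPC spheres runs day 0 to 120 h with a half-volume medium change at day 3. Fixed cells get Hoechst staining; high-content analysis of nuclear positions yields radial glia migration distance per well, compared against DMSO controls.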

[19] = IUF_NPC2a_radial_glia_migration_72hr: Leibniz Research Institute for Environmental Medicine (IUF) 72-hour Neural Progenitor Cell Migration Assay for Radial Glia Migration (NPC2a) (AID 2284299)
Outline: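 Single 0.3 mm neurospheres were plated per well in N2 differentiation medium and exposed from the start of differentiation. After 72 hours, brightfield images were taken and radial glia migration from the sphere core edge was measured manually in four directions, averaged per well.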

[20] = IUF_NPC2b_neuronal_migration_120hr: Leibniz Research Institute for Environmental Medicine (IUF) 120-hour Neural Progenitor Cell Migration Assay for Neuron Migration (NPC2b) (AID 2284300)
Outline: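 Fetal human NPC spheres migrate on PDL/laminin during 120 h compound treatment; neuronal migration distance, glia-normalized, scored versus DMSO control.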

[21] = IUF_NPC3_neuronal_differentiation_120hr: Leibniz Research Institute for Environmental Medicine (IUF) 120-hour Neuronal Differentiation Assay (NPC3) (AID 2284301)
Outline: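 Value is percent TUBB3-positive neurons among Hoechst-stained nuclei in the migration area, scored by trained CNN after 120 h differentiation. Primary hNPC spheres on poly-D-lysine/laminin, N2 medium, continuous dosing from day 0, half-refeed day 3; DMSO reference.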

[22] = IUF_NPC4_neurite_length_120hr: Leibniz Research Institute for Environmental Medicine (IUF) 120-hour Neuronal Morphology Assay for Neurite Length (NPC4) (AID 2284302)
Outline: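 Neurite length, the mean in um across TUBB3-stained neurons, is derived by skeletonization of high-content images after 120 h differentiation. Compound exposure, 7 concentrations plus solvent control, ran from plating of hNPC spheres on poly-D-lysine/laminin, with medium half-replaced on day 3.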

[23] = IUF_NPC5_oligodendrocyte_differentiation_120hr: Leibniz Research Institute for Environmental Medicine (IUF) 120-hour Oligodendrocyte Differentiation Assay (NPC5) (AID 2284304; active means hit-call score of the fitted dose curve at least 0.9, where 1 is the maximum;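 further: primary human fetal neural progenitor spheres plated to migrate and differentiate; share of O4-positive cells among Hoechst nuclei found by CNN image analysis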)
Outline: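 After plating on poly-D-lysine/laminin, fetal-derived hNPC spheres differentiated for 120 h at 37C in compound-containing N2 medium, refreshed by half on day 3. O4 immunostaining over Hoechst nuclei in the migration zone gave oligodendrocyte percentage relative to DMSO.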

[24] = IUF_NPC4_neurite_area_120hr: Leibniz Research Institute for Environmental Medicine (IUF) 120-hour Neuronal Morphology Assay for Neurite Area (NPC4) (AID 2284305; active means hit-call score of the fitted dose curve at least 0.9, where 1 is the maximum)
Outline: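 Neurite area (pixels, nuclei excluded) of TUBB3-positive neurons from hNPC spheres differentiating 5 days under continuous exposure at 37 C, 5% CO2. High-content imaging; loss of signal versus DMSO control across 7 concentrations.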

[25] = IUF_NPC2-5_cytotoxicity_72hr: Cytotoxicity Assessment at 72 hours in the Leibniz Research Institute for Environmental Medicine (IUF) Neural Progenitor Cell Migration and Differentiation Assay for Cytotoxicity (NPC2-5) (AID 2284306; active means hit-call score of the fitted dose curve at least 0.9, where 1 is the maximum;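 further: LDH release into supernatant measured by resorufin fluorescence marking membrane damage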)
Outline: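 Membrane-integrity cytotoxicity at 72 h, read as LDH-driven resorufin fluorescence in supernatant. hNPC spheres from fetal cortex differentiate on coated plates in N2 medium, 37C, 5% CO2; seven serial compound concentrations plus solvent control (DMSO ≤0.1%).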

[26] = IUF_NPC2-5_cytotoxicity_120hr: Cytotoxicity Assessment at 120 hours in the Leibniz Research Institute for Environmental Medicine (IUF) Neural Progenitor Cell Migration and Differentiation Assay (NPC2-5) (AID 2284307; active means hit-call score of the fitted dose curve at least 0.9, where 1 is the maximum)
Outline: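 Membrane-integrity loss is quantified by LDH in supernatant after five days of exposure of migrating, differentiating human fetal NPC spheres; seven serially diluted concentrations are tested with DMSO kept at or below 0.1%.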

[27] = IUF_NPC2-5_cell_number_120hr: Cell Number Assessment at 120 hours in the Leibniz Research Institute for Environmental Medicine (IUF) Neural Progenitor Cell Migration and Differentiation Assay (NPC2-5) (AID 2284308);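 further: count of Hoechst-stained nuclei in migration zone around plated human neural progenitor spheres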
Outline: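 Seven-point serial dilutions plus solvent control were applied to plated 0.3 mm hNPC spheres at differentiation start, with medium half-replaced at day 3. Nuclei positive for Hoechst in the migration zone were enumerated at 120 h.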

[28] = IUF_NPC2-5_viability_120hr: Viability Assessment at 120 hours in the Leibniz Research Institute for Environmental Medicine (IUF) Neural Progenitor Cell Migration and Differentiation Assay (NPC2-5) (AID 2284312)
Outline: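 Alamar blue resorufin fluorescence read after 5 days of differentiation, with compound present from day 0 and replenished at day 3. Primary hNPC spheres on laminin-coated plates, 37C; seven concentrations plus solvent control, fitted against DMSO.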

Measured: outcome

CC(C)(C)NCC(O)c1cc(O)cc(O)c1 (stereo not drawn)
inactive: all assays above

Source: PubChem BioAssay (EPA / NIEHS)
